Data on eight compounds can be found in PubChem BioAssay (Tox21).

“And” between values parts separate entries of the source, which are not always exact repeats. Identical values can stand only once. Results filed as inconclusive are left out. A structure can be active in one record and inactive in another. The source made the active and inactive calls. Unless noted, calls follow the shape of the dose curve; as a rule, active = well fitted curve in the direction sought with a large enough effect in the repeat runs; inconclusive = weak or mixed curves; inactive = no such curve, though single readings can be large; an effect the other way counts as inactive or inconclusive.

The target of assay [1] is Thyrotropin-releasing hormone receptor (Homo sapiens) (UniProt P34981). The experiment in a line: qHTS assay to identify small molecule agonists of the thyrotropin-releasing hormone receptor (TRHR) signaling pathway (AID 1346891; calls by dose curve;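 also: HEK293 cells expressing TRHR with calcium dye readout; series mostly up to about 58 µM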). Put shortly:
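HEK293/TRHR cells, 1500 per well, 18 h 37 °C; Ca dye 2 h 37 °C; pin-tool compound addition (agonist mode); kinetic fluorescence 3 min, 1 s reads; 15 concentrations, triplicate.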
A general note: In qHTS, concentration-response curves come from the screen itself.

Assay [2] can be described thus: Human pregnane X receptor (PXR) small molecule agonists, qHTS cell viability counter screen (AID 1346977). Also: nearly all actives have a fitted effect of over 50% in size. Also: potency is read from the fitted curve at half-maximal effect. Put shortly: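 Fluorescence read-out (CellTiter-Fluor) of viability in PXR-Luc HepG2 cells, multiplexed with the luciferase agonist read. Compounds in DMSO added after 5hr plating; 24hr total exposure at 37C, 5% CO2.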
Assay [3] can be described thus: Caspase-3/7 induction in HepG2 cells by small molecules, qHTS assay (AID 1346978). Also: nearly all actives have a fitted effect of over 15% in size. The gist of the method: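 Caspase-3/7 induction was measured by Caspase-Glo 3/7 luminescence (30 min, room temperature) after a 17 hr compound exposure of wild-type HepG2 cells seeded at 2,000 per well and pre-incubated 5 hr.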
Assay [4] can be described thus: Caspase-3/7 induction in CHO-K1 cells by small molecules, qHTS cell viability counter screen (AID 1346979). Also: nearly all actives have a fitted effect of over 35% in size. Also: potency is read from the fitted curve at half-maximal effect. The gist of the method:
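CHO-K1 wt, 1,500 cells/well; 5hr pre-incubation 37C/5% CO2; compound pin transfer (DMSO); 16hr exposure; CellTiter-Fluor added, 1hr, fluorescence read.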

Assay [5] in a line: Caspase-3/7 induction in CHO-K1 cells by small molecules, qHTS assay (AID 1346980). Also: nearly all actives have a fitted effect of over 15% in size. Put shortly: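 Luminescent Caspase-Glo 3/7 read (30min, room temperature) quantified apoptosis induction. Cells were wild-type CHO-K1, treated with compound for 17hr at 37 C and 5% CO2.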
A short description of assay [6]: Caspase-3/7 induction in HepG2 cells by small molecules, qHTS cell viability counter screen (AID 1346981). Also: nearly all actives have a fitted effect of over 30% in size. Also: potency is read from the fitted curve at half-maximal effect. Put shortly: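 In this quantitative HTS counter screen, compounds delivered in DMSO were left on unmodified HepG2 cells for 16 hr at 37 C. Viability was then determined fluorometrically with CellTiter-Fluor, in parallel with caspase-3/7 induction in the same wells.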

Assay [7] concerns the target Nuclear receptor subfamily 1 group I member 2 (Homo sapiens) (UniProt O75469). As to the kind of experiment: Human pregnane X receptor (PXR) small molecule agonists, qHTS assay (AID 1346982). Also: nearly all actives have a fitted effect of over 35% in size. Also: potency is read from the fitted curve at half-maximal effect. The gist of the method:
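Reporter HepG2 cells expressing PXR-Luc are cultured in charcoal-stripped FBS (5%), treated with compounds for 24 hr at 37 C, and assayed by ONE-Glo luminescence after 30 min at room temperature.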

For assay [8], the target named is Nuclear receptor subfamily 1 group I member 2 (Rattus norvegicus) (UniProt Q9R1A7). As to the kind of experiment: Rat pregnane X receptor (rPXR) activation by small molecules, qHTS assay (AID 1346983). Also: nearly all actives have a fitted effect of over 20% in size. Particulars: rPXR luciferase reporter cells, One-Glo luminescence, 24 h; stronger effect = higher value. The gist of the method:
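Luminescent readout (One-Glo luciferase, 30 min room temperature) followed 24 hr compound treatment at 37 C of rPXR cells plated 2,000 per well and preincubated 5hr; qHTS format with compounds delivered in DMSO.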

The target of assay [9] is Acetylcholinesterase (Homo sapiens) (UniProt P22303). As to the kind of experiment: Acetylcholinesterase (AChE) small molecule antagonists: colormetric cell-based qHTS assay (AID 1347395; calls by dose curve; also: nearly all actives have a fitted effect of over 30% in size). Put shortly:
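SH-SY5Y cells; cpd 30 min 37 C; + DTNB/acetylthiocholine, 90 min 37 C; colorimetric thiocholine read; qHTS.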

For assay [10] the target is unchanged. The experiment in a line: Acetylcholinesterase (AChE) small molecule antagonists: fluorescence cell-based qHTS assay (AID 1347398; calls by dose curve; also: nearly all actives have a fitted effect of over 50% in size). Particulars: Potency: AChE activity; outcome: AChE activity. Put shortly:
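Homogeneous quantitative HTS format. SH-SY5Y cells seeded at 2,000 per well settle overnight at 37 C. Compound pretreatment runs 30 min (37 C, 5% CO2); substrate/probe mix then reacts 40 min at RT before reading 490/520 nm.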

Assay [11] has the same target. The experiment in a line: Acetylcholinesterase (AChE) small molecule antagonists: enzyme-based qHTS assay with human liver microsomes (AID 1347399; calls by dose curve; also: nearly all actives have a fitted effect of over 60% in size). The following applies: Potency: qHTS inhibition; outcome: qHTS inhibition. Put shortly:
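Recombinant human AChE (50 mU/mL in the enzyme mix) and human liver microsomes (0.25 mg/mL final) were preincubated with compound and NADPH (0.25 mg/mL final) for 30 min at 37 C. Acetylthiocholine/DTNB was then added; thiocholine was read colorimetrically after 10 min at room temperature.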

In assay [12] the target is Cytochrome P450 2D6 (Homo sapiens) (UniProt P10635). As to the kind of experiment: Cytochrome P450 Family 2 Subfamily D Member 6 (CYP2D6) small molecule antagonists: luciferase reporter qHTS assay (AID 1671196). Also: nearly all actives have a fitted effect of over 50% in size. Also: potency is read from the fitted curve at half-maximal effect. Put shortly:
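Test chemicals meet CYP2D6 plus proluciferin substrate (10 min, RT); NADPH regenerating solution then drives turnover for 1 h. Detection reagent halts the reaction; luminescence measured after 20 min.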
Background: In a reporter assay the amount or activity of a reporter protein is the signal.

Assay [13] addresses Cytochrome P450 2C19 (Homo sapiens) (UniProt P33261). The experiment in a line: Cytochrome P450 Family 2 Subfamily C Member 19 (CYP2C19) small molecule antagonists: luciferase reporter qHTS assay (AID 1671197). Also: nearly all actives have a fitted effect of over 65% in size. Also: potency is read from the fitted curve at half-maximal effect. The gist of the method:
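Quantitative high-throughput screen of the Tox21 library using CYP2C19 with proluciferin substrate. Reaction: NADPH regeneration, 37C, 1 h, after 10 min compound preincubation at room temperature. Readout: luminescence.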

Assay [14] deals with Cytochrome P450 2C9 (Homo sapiens) (UniProt P11712). As to the kind of experiment: Cytochrome P450 Family 2 Subfamily C Member 9 (CYP2C9) small molecule antagonists: luciferase reporter qHTS assay (AID 1671198). Also: nearly all actives have a fitted effect of over 50% in size. Also: potency is read from the fitted curve at half-maximal effect. The gist of the method:
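Enzyme-substrate mix preincubated with compound 10 min at room temperature; reaction started with NADPH regeneration solution, 1 h 37C. Luminescent luciferin product read after 20 min detection reagent.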

The target of assay [15] is Cytochrome P450 1A2 (Homo sapiens) (UniProt P05177). As to the kind of experiment: Cytochrome P450 Family 1 Subfamily A Member 2 (CYP1A2) small molecule antagonists: luciferase reporter qHTS assay (AID 1671199). Also: nearly all actives have a fitted effect of over 50% in size. Also: potency is read from the fitted curve at half-maximal effect. The gist of the method: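 Steps: enzyme-substrate mix dispensed; test compounds and furafylline control pinned in; 10 min room temperature; NADPH regeneration solution added, 1 h; reaction stopped with luciferin detection reagent; luminescence read after 20 min.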

Assay [16] concerns the target Voltage-gated inwardly rectifying potassium channel KCNH2 (Homo sapiens) (UniProt Q12809). The experiment in a line: Human Ether-a-go-go-Related Gene (hERG) channel small molecule antagonists: fluorescence cell-based qHTS assay (AID 1671200). Also: nearly all actives have a fitted effect of over 50% in size. Also: potency is read from the fitted curve at half-maximal effect. Put shortly: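 Read-out: thallium influx as a surrogate for potassium, tracked as fluorescence (480 nm ex/540 nm em) every second for 2 min after Stimulus Buffer addition in dye-loaded hERG-U2OS cells.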
A general note: The hERG channel carries a current that helps repolarise heart muscle cells.

Assay [17] has as its target Cytochrome P450 3A4 (Homo sapiens) (UniProt P08684). The experiment in a line: Cytochrome P450 Family 3 Subfamily A Member 4 (CYP3A4) small molecule antagonists: luciferase reporter qHTS assay (AID 1671201). The gist of the method: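 Luminescent readout (RLU) proportional to CYP3A4 activity, from luciferin generated off a proluciferin substrate. Enzyme–substrate mix plus compound 10 min at room temp, NADPH regeneration 1 h, detection reagent 20 min.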

In assay [18] the target is Nuclear receptor subfamily 1 group I member 2 (Homo sapiens) (UniProt O75469). The experiment in a line: Human pregnane X receptor (PXR) activation by small molecules, qHTS assay (AID 1346985). Also: nearly all actives have a fitted effect of over 40% in size. Also: potency is read from the fitted curve at half-maximal effect. Put shortly:
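DPX-2 cells (HepG2 co-transfected with a PXR response element and a CYP3A4-promoter luciferase construct) were seeded at 2,000 per well, rested 5 hr at 37C, then exposed to DMSO-dissolved compounds for 24 hr. Activation was read as luciferase luminescence.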

Assay [19] concerns the target Acetylcholinesterase (Homo sapiens) (UniProt P22303). The experiment in a line: Acetylcholinesterase (AChE) small molecule antagonists: enzyme-based qHTS assay (AID 1347397; calls by dose curve; also: nearly all actives have a fitted effect of over 55% in size). The following applies: Potency: AChE enzyme activity inhibition; outcome: AChE enzyme activity inhibition. Put shortly: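 First, recombinant human AChE (50 mU/mL as dispensed) received test compound or DMSO. Second, plates stood 30 min at room temperature. Third, DTNB and acetylthiocholine were added, followed by 10 min at room temperature and colorimetric detection.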
% is scaled to controls: 0 for no effect and ±100 for the full control effect.

Chain of Cytochrome P450 2C19 (Homo sapiens) (P33261 whole entry, looked up): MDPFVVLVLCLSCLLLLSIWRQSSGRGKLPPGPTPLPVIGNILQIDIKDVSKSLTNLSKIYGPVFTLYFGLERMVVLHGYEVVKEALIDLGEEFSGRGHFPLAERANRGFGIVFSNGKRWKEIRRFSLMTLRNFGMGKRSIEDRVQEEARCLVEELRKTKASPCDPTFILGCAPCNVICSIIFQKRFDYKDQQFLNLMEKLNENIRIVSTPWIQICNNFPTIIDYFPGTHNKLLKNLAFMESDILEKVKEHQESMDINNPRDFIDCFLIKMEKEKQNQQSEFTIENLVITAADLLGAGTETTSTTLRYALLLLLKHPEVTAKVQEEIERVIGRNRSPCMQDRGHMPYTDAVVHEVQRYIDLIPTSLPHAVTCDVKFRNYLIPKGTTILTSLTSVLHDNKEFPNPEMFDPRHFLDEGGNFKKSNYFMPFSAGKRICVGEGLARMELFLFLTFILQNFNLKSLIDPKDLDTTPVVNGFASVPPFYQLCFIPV
Chain of Cytochrome P450 2D6 (Homo sapiens) (P10635 whole entry, looked up): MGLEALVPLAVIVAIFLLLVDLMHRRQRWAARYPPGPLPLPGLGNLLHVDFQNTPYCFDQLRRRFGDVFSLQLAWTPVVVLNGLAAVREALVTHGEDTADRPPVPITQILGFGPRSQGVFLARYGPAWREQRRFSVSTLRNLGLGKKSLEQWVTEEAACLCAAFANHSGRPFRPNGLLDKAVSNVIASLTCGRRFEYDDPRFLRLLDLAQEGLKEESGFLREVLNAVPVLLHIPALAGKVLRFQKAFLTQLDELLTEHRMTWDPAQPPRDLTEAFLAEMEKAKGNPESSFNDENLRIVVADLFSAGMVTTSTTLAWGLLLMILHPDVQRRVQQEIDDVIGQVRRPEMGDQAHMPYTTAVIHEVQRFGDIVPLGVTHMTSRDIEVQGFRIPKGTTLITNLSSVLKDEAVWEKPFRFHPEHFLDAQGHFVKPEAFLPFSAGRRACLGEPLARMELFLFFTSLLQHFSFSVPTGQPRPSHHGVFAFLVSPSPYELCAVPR
Chain of Thyrotropin-releasing hormone receptor (Homo sapiens) (P34981 whole entry, looked up): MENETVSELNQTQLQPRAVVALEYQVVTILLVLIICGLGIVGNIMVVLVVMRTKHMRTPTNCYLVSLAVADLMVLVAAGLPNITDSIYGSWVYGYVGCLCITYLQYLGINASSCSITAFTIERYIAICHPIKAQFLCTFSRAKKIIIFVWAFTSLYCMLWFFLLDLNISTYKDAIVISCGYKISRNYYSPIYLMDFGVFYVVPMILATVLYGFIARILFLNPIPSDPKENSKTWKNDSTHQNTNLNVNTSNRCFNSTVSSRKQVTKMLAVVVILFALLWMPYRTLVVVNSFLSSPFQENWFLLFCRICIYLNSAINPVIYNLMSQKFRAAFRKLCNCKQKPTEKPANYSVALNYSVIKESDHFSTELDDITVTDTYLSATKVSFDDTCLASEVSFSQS
Chain of Cytochrome P450 2C9 (Homo sapiens) (P11712 whole entry, looked up): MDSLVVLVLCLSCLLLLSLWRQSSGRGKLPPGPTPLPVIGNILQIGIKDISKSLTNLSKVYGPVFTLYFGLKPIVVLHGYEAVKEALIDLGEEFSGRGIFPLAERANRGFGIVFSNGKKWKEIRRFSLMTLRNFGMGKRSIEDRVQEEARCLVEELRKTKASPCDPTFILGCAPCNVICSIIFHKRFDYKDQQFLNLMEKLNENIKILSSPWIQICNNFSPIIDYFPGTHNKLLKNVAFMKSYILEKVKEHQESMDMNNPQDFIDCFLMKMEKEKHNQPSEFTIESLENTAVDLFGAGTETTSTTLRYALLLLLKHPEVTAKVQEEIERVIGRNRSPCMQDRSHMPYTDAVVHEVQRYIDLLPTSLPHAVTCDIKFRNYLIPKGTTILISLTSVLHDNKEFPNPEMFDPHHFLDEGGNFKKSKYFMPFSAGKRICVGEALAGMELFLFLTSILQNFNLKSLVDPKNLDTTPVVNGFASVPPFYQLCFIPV
Chain of Acetylcholinesterase (Homo sapiens) (P22303 whole entry, looked up): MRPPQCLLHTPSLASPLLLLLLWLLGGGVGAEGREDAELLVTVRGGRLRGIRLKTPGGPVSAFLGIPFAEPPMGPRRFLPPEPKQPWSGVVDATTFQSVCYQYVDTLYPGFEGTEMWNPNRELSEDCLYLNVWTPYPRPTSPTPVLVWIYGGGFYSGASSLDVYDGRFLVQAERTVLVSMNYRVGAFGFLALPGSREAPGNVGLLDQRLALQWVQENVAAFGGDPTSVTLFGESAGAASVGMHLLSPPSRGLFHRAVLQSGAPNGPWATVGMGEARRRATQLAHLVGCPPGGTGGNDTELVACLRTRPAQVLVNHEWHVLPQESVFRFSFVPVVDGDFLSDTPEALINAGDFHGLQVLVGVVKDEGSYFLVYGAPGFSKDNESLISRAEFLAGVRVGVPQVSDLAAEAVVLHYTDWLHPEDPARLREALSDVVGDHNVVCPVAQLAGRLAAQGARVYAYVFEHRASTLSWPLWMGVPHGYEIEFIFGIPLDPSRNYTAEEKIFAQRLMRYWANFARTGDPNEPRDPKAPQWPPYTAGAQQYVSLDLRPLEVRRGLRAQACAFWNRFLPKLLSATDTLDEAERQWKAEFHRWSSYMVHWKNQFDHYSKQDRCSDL
Chain of Cytochrome P450 1A2 (Homo sapiens) (P05177 whole entry, looked up): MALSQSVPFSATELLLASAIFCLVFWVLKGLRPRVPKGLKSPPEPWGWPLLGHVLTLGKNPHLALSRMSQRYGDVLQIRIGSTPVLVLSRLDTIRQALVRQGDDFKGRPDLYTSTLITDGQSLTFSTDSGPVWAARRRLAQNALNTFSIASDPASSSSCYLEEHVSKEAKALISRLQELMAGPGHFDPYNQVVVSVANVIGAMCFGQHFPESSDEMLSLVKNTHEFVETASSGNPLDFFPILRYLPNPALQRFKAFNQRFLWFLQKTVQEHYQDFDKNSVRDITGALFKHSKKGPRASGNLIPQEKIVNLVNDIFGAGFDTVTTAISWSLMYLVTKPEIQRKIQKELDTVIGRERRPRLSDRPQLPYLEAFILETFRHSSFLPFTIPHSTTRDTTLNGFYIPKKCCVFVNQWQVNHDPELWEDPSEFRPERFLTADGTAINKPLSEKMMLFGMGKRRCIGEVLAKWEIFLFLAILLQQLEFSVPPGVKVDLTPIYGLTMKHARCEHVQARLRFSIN
Chain of Nuclear receptor subfamily 1 group I member 2 (Homo sapiens) (O75469 whole entry, looked up): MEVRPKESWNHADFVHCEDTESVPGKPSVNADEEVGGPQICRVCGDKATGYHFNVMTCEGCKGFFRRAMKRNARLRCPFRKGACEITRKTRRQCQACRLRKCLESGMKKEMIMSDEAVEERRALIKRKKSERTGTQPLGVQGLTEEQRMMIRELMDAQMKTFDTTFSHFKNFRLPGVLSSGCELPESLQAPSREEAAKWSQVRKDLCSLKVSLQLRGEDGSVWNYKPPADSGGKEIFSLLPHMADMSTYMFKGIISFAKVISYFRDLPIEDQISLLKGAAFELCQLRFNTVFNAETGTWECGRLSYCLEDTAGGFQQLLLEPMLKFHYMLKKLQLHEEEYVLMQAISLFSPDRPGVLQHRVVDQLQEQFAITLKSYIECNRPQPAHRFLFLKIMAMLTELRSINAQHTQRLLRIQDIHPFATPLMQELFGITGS
Chain of Voltage-gated inwardly rectifying potassium channel KCNH2 (Homo sapiens) (Q12809 whole entry, looked up): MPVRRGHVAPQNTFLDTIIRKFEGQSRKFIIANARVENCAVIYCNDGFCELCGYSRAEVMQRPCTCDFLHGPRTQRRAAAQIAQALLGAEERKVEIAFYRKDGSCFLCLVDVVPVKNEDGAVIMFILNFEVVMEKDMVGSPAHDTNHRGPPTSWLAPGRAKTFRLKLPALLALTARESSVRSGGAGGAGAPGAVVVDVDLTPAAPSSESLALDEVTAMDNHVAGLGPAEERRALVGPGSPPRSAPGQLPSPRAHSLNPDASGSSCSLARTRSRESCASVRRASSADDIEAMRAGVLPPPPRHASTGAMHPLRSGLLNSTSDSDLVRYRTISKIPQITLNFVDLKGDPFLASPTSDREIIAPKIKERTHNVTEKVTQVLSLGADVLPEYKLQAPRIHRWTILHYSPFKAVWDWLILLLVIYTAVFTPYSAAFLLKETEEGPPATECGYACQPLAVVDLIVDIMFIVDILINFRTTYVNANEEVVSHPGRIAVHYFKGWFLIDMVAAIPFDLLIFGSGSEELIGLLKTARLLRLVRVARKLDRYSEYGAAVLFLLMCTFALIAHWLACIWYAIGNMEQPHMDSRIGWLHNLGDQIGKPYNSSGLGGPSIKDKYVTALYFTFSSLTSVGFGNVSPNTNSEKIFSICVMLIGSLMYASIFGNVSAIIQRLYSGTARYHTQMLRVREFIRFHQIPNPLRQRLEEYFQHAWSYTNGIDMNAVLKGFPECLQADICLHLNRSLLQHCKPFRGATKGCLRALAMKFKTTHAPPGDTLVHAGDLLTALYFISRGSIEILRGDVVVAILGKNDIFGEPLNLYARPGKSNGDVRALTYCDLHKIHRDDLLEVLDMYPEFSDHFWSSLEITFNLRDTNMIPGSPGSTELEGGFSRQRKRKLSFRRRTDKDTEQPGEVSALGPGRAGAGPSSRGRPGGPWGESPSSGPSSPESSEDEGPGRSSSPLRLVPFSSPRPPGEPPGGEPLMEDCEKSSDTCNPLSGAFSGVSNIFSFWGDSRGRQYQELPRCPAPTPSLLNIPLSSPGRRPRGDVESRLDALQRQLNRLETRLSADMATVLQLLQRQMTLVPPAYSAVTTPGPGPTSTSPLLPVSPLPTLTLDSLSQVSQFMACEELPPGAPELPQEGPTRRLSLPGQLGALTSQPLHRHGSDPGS

Consider `CCC1(c2ccccc2)CCC(=O)NC1=O` (stereo not drawn), for which the compound was called inactive in assay [1], in assay [3] and in assay [5]. Besides, the Potency result in assay [2], in [4], in assay [6], in assay [7], in [9] and in assay [10] was “inactive” in each case. In addition, the Potency result in assay [11], in assay [12], in assay [14], in [15], in assay [16] and in assay [17] was “inactive” each time. Also, the max activation in assay [8] is -0.631% (inactive). In addition, in assay [13], the Potency was 38.9 µM (active).

On to `CC1=C2[C@H]3OC(=O)[C@@H](C)[C@@H]3CC[C@@]2(C)C=CC1=O`, for which the outcome in [1], in assay [3] and in assay [5] was inactive. Moreover, the Potency result in assay [2], in assay [4], in assay [6], in assay [9], in assay [19] and in assay [10] was “inactive” each time. The Potency result in [11], in [13], in assay [15] and in [16] was “inactive” in each case. Further, the Potency was 7.5 µM (active) in assay [7] and 2.82 µM (active) in [18]. Also, the max activation in assay [8] was 8.61% (inactive).

Regarding `O=C1C2CC=CCC2C(=O)N1SC(Cl)(Cl)Cl` (stereo not drawn), the call in [1], in assay [3] and in [5] was inactive. Besides, the Potency entry in assay [2] was “inactive and 21.3 µM (active)”; in assay [4], 68.3 µM (active) and 12 µM (active); in [6], “inactive and 60.1 µM (active)”; in assay [12], 78.3 µM (active); in [13] it was 39.8 µM (active) and 8.79 µM (active); in assay [14] it was 31.6 µM (active) and 4.94 µM (active). The Potency in assay [15] is 31.6 µM (active) and 22.1 µM (active); in assay [16], “inactive and 48.2 µM (active)”. Further, the Potency entry in assay [7], in assay [18], in assay [9], in assay [19], in [10] and in [11] was “inactive” throughout. Further, the Potency result in assay [17] was “inactive”. Moreover, the max activation in assay [8] is -17% (inactive).

Regarding `O=C(CCl)NCO`, the result in assay [1], in assay [3] and in assay [5] was inactive. The Potency entry in [2], in assay [4], in assay [6], in assay [7], in assay [9] and in assay [19] was “inactive” throughout. Moreover, the Potency result in assay [10], in assay [11], in assay [12], in assay [13], in [14] and in assay [15] was “inactive” each time. For the same compound, the Potency entry in assay [16] and in assay [17] was “inactive” throughout.

Take `COC(=O)c1ccccc1CS(=O)(=O)NC(=O)Nc1nc(OC)cc(OC)n1`: the compound was classed as inactive in [1], in assay [3] and in [5]. The Potency entry in assay [2], in assay [4], in assay [6], in [9], in assay [10] and in [11] was “inactive” in each case. For the same compound, the Potency entry in [12], in [14], in assay [16] and in assay [17] was “inactive” each time. Moreover, the Potency in assay [7] is 34.4 µM (active).

Turning to `ClCCCCCCCl`, the compound was classed as inactive in [1], in [3] and in assay [5]. The Potency entry in assay [2], in [4], in assay [6], in [7], in assay [19] and in [10] was “inactive” each time. For the same compound, the Potency result in assay [11], in [12], in assay [14], in [16] and in assay [17] was “inactive” in each case. Besides, the Potency is 39.9 µM (active) in assay [13] and 35.6 µM (active) in assay [15].

With `O=C(O)C(Cl)Br` (stereo not drawn), the compound was called inactive in assay [1], in [3] and in assay [5]. In addition, the Potency result in assay [2], in assay [4], in [6], in [7], in assay [9] and in [19] was “inactive” in each case. In addition, the Potency result in assay [10], in assay [11], in [13], in assay [14], in assay [16] and in assay [17] was “inactive” each time.

As to `CN(C)CCN(C)C`, the compound was classed as inactive in [1], in [3] and in assay [5]. The Potency result in assay [2], in assay [4], in assay [6], in [7], in assay [19] and in assay [10] was “inactive” in each case. In addition, the Potency entry in assay [11], in assay [12], in assay [13], in [14] and in [17] was “inactive” each time.
